# Laboratory results taken from PubChem BioAssay AID1159580 (chemical genetic matrix, 2015).
# Screen size: about 5,500 compounds; about 2,000 (36%) were called active. Another 18% or so got no clear call; they are omitted. Some of the results follow. Unmarked numbers belong to inactive results. Rule as the data show it: active = normalized growth mostly below about 0.91 (no sharp cut-off); inconclusive = no clear call, values can overlap the other calls; inactive = mostly above about 0.92.
# Experiment: chemical genetic growth profiling, strain panel (AID 1159580);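 also: tested at 20 µM; growth read once vehicle control cultures reached saturation at 30 °C; 1 = growth at the plate median or of vehicle wells; lower values mean less growth of the strain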
# Conditions: S. cerevisiae deletion strains, growth OD
# [1] = locus YAL013W, strain DEP1, active compounds read low
# [2] = locus YMR263W, strain SAP30, active compounds read low
# [3] = locus YPL055C, strain LGE1, active compounds read low
# [4] = locus YPL241C, strain CIN2, active compounds read low
# [5] = locus YDL101C, strain DUN1, active compounds read low
# [6] = locus YHR030C, strain SLT2, active compounds read low
structure (smiles),measurement,setting,value
CC[C@H]1CN2CCc3cc(OC)c(OC)cc3[C@@H]2C[C@@H]1C[C@H]1NCCc2cc(OC)c(OC)cc21,normalized growth,[1],1.01
same,normalized growth,"locus YAL040C, strain CLN3, active compounds read low",0.999
same,normalized growth,"locus YCL061C, strain MRC1 (second series), active compounds read low",0.995
same,normalized growth,"locus YDR363W, strain ESC2, active compounds read low",0.999
same,normalized growth,"locus YER002W, strain NOP16, active compounds read low",1
same,normalized growth,"locus YGR229C, strain SMI1, active compounds read low",0.994
same,normalized growth,[2],1.01
same,normalized growth,"locus YMR307W, strain GAS1, active compounds read low",1.01
same,normalized growth,"locus YNL128W, strain TEP1, active compounds read low",0.999
same,normalized growth,"locus YNL175C, strain NOP13, active compounds read low",1.03
same,normalized growth,"locus YNL197C, strain WHI3, active compounds read low",1.02
same,normalized growth,"locus YNL224C, strain SQS1, active compounds read low",1.02
same,normalized growth,"locus YOR083W, strain WHI5 (second series), active compounds read low",1.02
same,normalized growth,[3],1.02
same,normalized growth,[4],1
O=C(Nc1ccccn1)c1cc(-c2ccccc2)c(C(F)(F)F)s1,normalized growth,"locus YAR019C, strain CDC15, active compounds read low",0.954
same,normalized growth,"locus YBL105C, strain PKC1, active compounds read low",0.94
same,normalized growth,"locus YBR135W, strain CKS1, active compounds read low",0.947
same,normalized growth,"locus YBR136W, strain MEC1, active compounds read low",0.953
same,normalized growth,"locus YBR160W, strain CDC28, active compounds read low",0.939
same,normalized growth,"locus YDL017W, strain CDC7, active compounds read low",0.945
same,normalized growth,"locus YDL028C, strain MPS1, active compounds read low",0.95
same,normalized growth,[5],0.944
same,normalized growth,"locus YDL108W, strain KIN28, active compounds read low",0.962
same,normalized growth,"locus YDL132W, strain cdc53, active compounds read low",0.942
same,normalized growth,"locus YDL214C, strain PRR2, active compounds read low",0.897
same,normalized growth,"locus YDR052C, strain DBF4, active compounds read low",0.955
same,normalized growth,"locus YDR054C, strain cdc34, active compounds read low",0.947
same,normalized growth,"locus YDR226W, strain ADK1, active compounds read low",0.965
same,normalized growth,"locus YDR477W, strain SNF1, active compounds read low",0.969
same,normalized growth,"locus YER123W, strain YCK3, active compounds read low",0.967
same,normalized growth,"locus YER133W, strain GLC7, active compounds read low",0.961
same,normalized growth,"locus YFL009W, strain cdc4, active compounds read low",0.955
same,normalized growth,"locus YFL029C, strain CAK1, active compounds read low",0.939
same,normalized growth,"locus YFR003C, strain YPI1, active compounds read low",0.95
same,normalized growth,"locus YFR019W, strain FAB1, active compounds read low",0.953
same,normalized growth,"locus YFR028C, strain CDC14, active compounds read low",0.959
same,normalized growth,"locus YGR040W, strain KSS1, active compounds read low",0.96
same,normalized growth,"locus YGR052W, strain FMP48, active compounds read low",0.971
same,normalized growth,"locus YGR092W, strain DBF2, active compounds read low",0.902
same,normalized growth,[6],0.816 (active)
same,normalized growth,"locus YHR079C, strain IRE1, active compounds read low",0.877
same,normalized growth,"locus YHR082C, strain KSP1, active compounds read low",0.918
same,normalized growth,"locus YHR205W, strain SCH9, active compounds read low",0.836
same,normalized growth,"locus YIL147C, strain SLN1, active compounds read low",0.949
same,normalized growth,"locus YJL095W, strain BCK1, active compounds read low",0.916
same,normalized growth,"locus YJL128C, strain PBS2, active compounds read low",0.909
same,normalized growth,"locus YJL157C, strain FAR1, active compounds read low",0.948
same,normalized growth,"locus YJR016C, strain ILV3, active compounds read low",0.951
same,normalized growth,"locus YJR066W, strain TOR1 (second series), active compounds read low",1
same,normalized growth,"locus YJR066W, strain TOR1, active compounds read low",0.897
same,normalized growth,"locus YKL048C, strain ELM1, active compounds read low",0.948
same,normalized growth,"locus YKL067W, strain YNK1, active compounds read low",0.928
same,normalized growth,"locus YKL101W, strain HSL1, active compounds read low",0.929
same,normalized growth,"locus YKL193C, strain SDS22, active compounds read low",0.929
same,normalized growth,"locus YKL203C, strain TOR2, active compounds read low",1.01
same,normalized growth,"locus YLR113W, strain HOG1, active compounds read low",0.77 (active)
same,normalized growth,"locus YLR133W, strain CKI1, active compounds read low",0.941
same,normalized growth,"locus YLR403W, strain SFP1, active compounds read low",0.97
same,normalized growth,"locus YML070W, strain DAK1, active compounds read low",0.924
same,normalized growth,"locus YMR001C, strain CDC5, active compounds read low",0.921
same,normalized growth,"locus YMR205C, strain PFK2 (second series), active compounds read low",0.934
same,normalized growth,"locus YMR277W, strain FCP1, active compounds read low",0.928
same,normalized growth,"locus YNL006W, strain LST8, active compounds read low",0.94
same,normalized growth,"locus YNL020C, strain ARK1, active compounds read low",0.931
same,normalized growth,"locus YNL161W, strain CBK1, active compounds read low",0.934
same,normalized growth,"locus YNL183C, strain NPR1, active compounds read low",0.887
same,normalized growth,"locus YNL207W, strain RIO2, active compounds read low",0.935
same,normalized growth,"locus YNL222W, strain SSU72, active compounds read low",0.941
same,normalized growth,"locus YNL307C, strain MCK1 (second series), active compounds read low",0.897
same,normalized growth,"locus YOL078W, strain AVO1, active compounds read low",0.934
same,normalized growth,"locus YOL136C, strain PFK27, active compounds read low",0.893
same,normalized growth,"locus YOR061W, strain CKA2, active compounds read low",0.95
same,normalized growth,"locus YOR119C, strain RIO1, active compounds read low",0.945
same,normalized growth,"locus YOR231W, strain MKK1, active compounds read low",0.876
same,normalized growth,"locus YOR329C, strain SCD5, active compounds read low",0.935
same,normalized growth,"locus YPL031C, strain PHO85, active compounds read low",0.954
same,normalized growth,"locus YPL153C, strain RAD53, active compounds read low",0.963
same,normalized growth,"locus YPL204W, strain HRR25, active compounds read low",0.945
same,normalized growth,"locus YPL209C, strain IPL1, active compounds read low",0.938
same,normalized growth,"locus YPL256C, strain CLN2, active compounds read low",0.806 (active)
same,normalized growth,"locus YPR025C, strain CCL1, active compounds read low",0.942
same,normalized growth,"locus YPR106W, strain ISR1, active compounds read low",0.936
same,normalized growth,"locus YPR111W, strain DBF20, active compounds read low",0.975
same,normalized growth,"strain NNK1, active compounds read low",0.919
same,normalized growth,"strain TSCII, active compounds read low",0.938
O=C(Nc1cc(C(F)(F)F)cc(C(F)(F)F)c1)C(Sc1ccccn1)c1ccccc1 (configuration not stated),normalized growth,[1],0.998
same,normalized growth,"locus YBR229C, strain ROT2, active compounds read low",0.983
same,normalized growth,[5],0.987
same,normalized growth,"locus YDL134C, strain PPH21, active compounds read low",0.979
same,normalized growth,"locus YDR150W, strain NUM1, active compounds read low",1
same,normalized growth,"locus YEL061C, strain CIN8, active compounds read low",0.988
same,normalized growth,"locus YGR078C, strain PAC10, active compounds read low",0.989
same,normalized growth,[6],0.982
same,normalized growth,"locus YHR087W, strain rtc3, active compounds read low",0.973
same,normalized growth,"locus YJR043C, strain POL32, active compounds read low",0.995
same,normalized growth,"locus YJR075W, strain HOC1, active compounds read low",1.01
same,normalized growth,"locus YLR039C, strain RIC1, active compounds read low",0.944
same,normalized growth,"locus YLR058C, strain SHM2 (second series), active compounds read low",0.978
same,normalized growth,"locus YLR085C, strain ARP6, active compounds read low",1.02
same,normalized growth,"locus YLR262C, strain YPT6, active compounds read low",0.962
same,normalized growth,"locus YML094W, strain GIM5, active compounds read low",0.953
same,normalized growth,"locus YMR219W, strain ESC1, active compounds read low",0.99
same,normalized growth,[2],1.03
same,normalized growth,"locus YNL153C, strain GIM3, active compounds read low",1.01
same,normalized growth,"locus YNL298W, strain CLA4 (second series), active compounds read low",1.01
same,normalized growth,"locus YNL322C, strain KRE1, active compounds read low",0.991
same,normalized growth,"locus YNR030W, strain Alg12, active compounds read low",0.997
same,normalized growth,"locus YOL006C, strain TOP1, active compounds read low",0.997
same,normalized growth,[3],1.03
same,normalized growth,[4],0.98
same,normalized growth,"locus YPR135W, strain CTF4, active compounds read low",0.959
